Bioassay records (PubChem BioAssay)
HT1080-NT tox: kills 2HG-producing HT-1080-NT fibrosarcoma cells | HT-1080-NT fibrosarcoma viability, CellTiter-Glo ATP luminescence, 48 h | Potency, µM (top dose mostly 46.1 µM), inactives show at the highest dose activity, negative = less viability, usual class: cytotoxic | actives 1.6% (n = 360,000) | AID 686970;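 further: NT is the 2HG producing partner of a matched IDH1 knockdown line; potency means the concentration at half of the fitted maximal effect; 0% = DMSO-treated cells and -100% = media-only wells without cells; nearly all actives have a fitted effect of over 55% in size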
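Compounds were tested in concentration-response format on HT-1080-NT cells for 48 hours at 37 degrees C. Cell viability came from CellTiter-Glo luminescence; curves were classified by r2, response magnitude and activity.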
IL1B secr inh: inhibitors of inflammasome signaling (IL-1 beta secretion); THP-1 LPS/ATP IL-1B secretion, AlphaLISA, 16 h; hits give low values; activity change, % at 57.5 µM; actives 4.7% (n = 360,000); in the data active means activity change below about -50%; inconclusive means mostly about -30% to -49%
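THP-1 cells pretreated 1 hr with compounds (up to 57.5 uM final), then stimulated with LPS (250 ng/mL final) plus ATP (1.25 mM final); secreted IL-1B measured by AlphaLISA after 16 hr, decreased signal indicating inhibition.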
HT1080 IDH1KD tx: kills HT-1080 cells with IDH1 knockdown | HT-1080 IDH1 knockdown viability, ATP luminescence, 48 h | Potency, µM (titrated, usually from 46.1 µM), without a hit: at the highest dose activity, negative = toxicity, hits mostly cytotoxic | actives 2% (n = 360,000) | AID 686971;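 further: potency means the concentration at half of the fitted maximal effect; 0% = DMSO wells and -100% = cell-free medium wells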
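Assay cells: HT-1080 with IDH1 knockdown, 750 per well, RPMI/5% FBS. Exposure: 48 h at 37 °C following 2 h pre-incubation. Read: CellTiter-Glo luminescence; fitted concentration-response, curve class assigned.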
DT40 TDP1 CPT: DT40-hTDP1 cell growth loss with CPT. chicken DT40 Tdp1-/-;hTDP1 cells + 20 nM CPT, ATP luminescence, 48 h. Potency, µM (titrated, usually from 46.2 µM), for the others: at the highest dose activity change, negative = growth inhibition, actives largely listed as inhibitors. actives 12% (n = 420,000). AID 686979; further: potency means the concentration at half of the fitted maximal effect; nearly all actives have a fitted effect of over 55% in size
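Cell growth measured by CellTiter-Glo luminescence after a minimum 48 h, 37 C compound exposure with 20 nM CPT in Tdp1-knockout DT40 cells stably expressing hTDP1, seeded 400/well; qHTS titration format.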
DT40 TDP1 no CPT: qHTS for Inhibitors of human tyrosyl-DNA phosphodiesterase 1 (TDP1): qHTS in cells in absence of CPT | DT40 Tdp1-/- hTDP1 cells, no CPT, ATP luminescence, 48 h | Potency, µM (doses to about 46.2 µM), inactives show at the highest dose activity change, negative = growth inhibition, hits mostly inhibitors | actives 15% (n = 420,000); further: potency means the concentration at half of the fitted maximal effect; nearly all actives have a fitted effect of over 55% in size
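Luminescent ATP content (CellTiter-Glo) served as the growth readout. Knockout chicken DT40 cells expressing human TDP1 were exposed to compounds without camptothecin for a minimum 48 hr at 37 °C.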
The depositor's hits bear a star; ? = inconclusive; nt = not tested or not shown; ! = not confirmed by another sample. Sampled rows, rich in hits. Any-hit rate of the full collection: about 19%. Unless noted, the call rests on the fitted dose curve; in most records, active means well fitted curve in the direction sought with a large enough effect; inconclusive means small, poorly fitted or top-dose-only effect, or another doubt; inactive means no such curve, though single readings can be large; an effect the other way counts as inactive or inconclusive. Unless noted, on the % scale 0 is the no-effect control and ±100 the full control effect.

SMILES	HT1080-NT tox	IL1B secr inh	HT1080 IDH1KD tx	DT40 TDP1 CPT	DT40 TDP1 no CPT
CC/C(=N\Nc1ccccc1)c1c(O)n(-c2ccccc2)c(=O)[nH]c1=O	-11.1%	17.1	?	5.8%	6.1%
CCS(=O)(=O)Nc1ccc(C2=NN(C(=O)c3ccco3)C(c3ccc(Cl)o3)C2)cc1 (centres undefined)	-17.5%	-62.8*	-27.6%	?	23.1µM*
CC(C)OC(=O)OCOP(=O)(CO[C@H](C)Cn1cnc2c(N)ncnc21)OCOC(=O)OC(C)C	nt	nt	nt	8.41µM*!	10.6µM*!
CN(C)c1ccc(/C=C2/C(=O)NC(=O)N(Cc3ccco3)C2=O)cc1	6.6%	-10.9	6.5%	-17.2%	-16.8%
O=C1NC(=O)[C@]2(Cc3ccccc3N3CCN(c4ccccc4)CC32)C(=O)N1Cc1ccccc1 (some centres undefined)	-1.6%	-23.1	-1.6%	20.6µM*	23.1µM*
O=C1C2C3CCC(C3)C2C(=O)N1c1ccc(OS(=O)(=O)c2ccccc2)cc1 (centres undefined)	-2.9%	10.9	-25.8%	?	?
CCOc1ccc(N(CC)S(=O)(=O)c2ccc3c(c2)oc(=O)n3C)cc1	-2.5%	18.4	-13.3%	?	-28.5%
CN1CC[C@@]2(CCCN(C(=O)c3ccncc3)C2)C1	nt	nt	nt	-6.0%	-14.6%
CCOC(=O)[C@]12Cc3cc(OC)ccc3[C@H]1N(Cc1ccccc1)C(=O)c1ccccc12	-2.3%	-22.9	0.5%	?	11.2µM*
O=C(c1cc(C(=O)NCc2ccccc2)c(=O)n(Cc2ccccc2)c1)c1cc(Br)ccc1O	-3.9%	-1.1	?	?	25.9µM*
CCN(CC)c1ccc(/C=C/[N+](=O)[O-])cc1	?	-18.5	16.4µM*	?	16.4µM*
CCOC(=O)C1=C(c2ccccc2)OC(N)=C(C#N)C1C(C)C (centres undefined)	-5.1%	0.0	-8.4%	?	?
Cc1cc(C)c(Cn2c3ccccc3c3cnn(CC(=O)NCc4ccc(Cl)cc4)c(=O)c32)c(C)c1	nt	nt	nt	?	23.1µM*
Cc1cc(C)cc(OCCOc2cccc(C=C3C(=O)NC(=O)NC3=O)c2)c1	-3.3%	14.3	-10.9%	18.4µM*	?
Cn1c(=O)cc(OCC(=O)N2CCN(Cc3ccc4c(c3)OCO4)CC2)c2ccccc21	2.5%	-2.0	7.0%	?	?
OC(c1ccccc1)(c1ccccc1)C1CN2CCC1CC2 (centres undefined)	-10.6%	-26.2	-18.9%	?	?
COc1ccc(C2C(C#N)=C(N)Oc3n[nH]c(C)c32)cc1Cn1cc([N+](=O)[O-])cn1 (centres undefined)	1.9%	-20.6	17.6%	?	?
CCC1(C)CC(C(N)=S)CCO1 (centres undefined)	4.9%	-7.7	14.7%	18.4µM*	20.6µM*
Cc1ccc(S(=O)(=O)N2CCN(C(=O)COC(=O)Cc3ccccc3)CC2)c(C)c1	18.1%	1.7	18.1%	-19.5%	?
CCOCCN1CCC(OC(C)=O)C(C)C1 (centres undefined)	13.8%	20.6	1.8%	8.7%	0.0%
CN(C[C@H](Cc1ccccc1)N(C[C@H](Cc1ccccc1)N(CC1(c2ccccc2)CC1)N=O)N=O)N=O	?	0.0	-7.4%	?	18.4µM*
COc1ccc(OCC(=O)N2CCN(Cc3ccc(SC)cc3)CC2)cc1	-3.8%	-4.4	-10.3%	?	23.1µM*!
CCC1(C2=NCCN2)Cc2ccccc2O1 (centres undefined)	-2.9%	7.2	3.6%	4.73µM*!	4.73µM*!
O=Cc1cn(Cc2ccccc2F)c2ccccc12	-6.4%	?	-17.0%	20.6µM*	14.6µM*
CCOC(=O)c1c(-n2c(C)cc(C=C3C(=O)NC(=S)NC3=O)c2C)sc2c1CCCC2	?	-109.6*	?	23.1µM*	18.4µM*
SMILES	HT1080-NT tox	IL1B secr inh	HT1080 IDH1KD tx	DT40 TDP1 CPT	DT40 TDP1 no CPT
Cc1ccc(C(=O)c2cn(CC(=O)Nc3ccc(C(C)C)cc3)c3nc(C)ccc3c2=O)cc1	nt	nt	nt	6.51µM*	6.51µM*
COc1ccc(CC(=O)NC(=S)NNC(=O)COc2c(C)cccc2C)cc1	-3.5%	21.8	5.2%	16.4µM*	16.4µM*
CC(C)N1CCN(c2ccc(O)cc2)CC1	4.1%	18.9	-1.7%	5.4%	?
COC(=O)Cn1cc(C(=O)c2ccccc2F)c2ccccc21	2.6%	16.6	18.2%	-3.3%	-12.6%
CC(=O)c1cn(Cc2ccccc2C#N)c2ccccc12	-8.1%	0.0	?	2.06µM*	1.03µM*
CCN(CC)P(=O)(Nc1ccc([N+](=O)[O-])cc1)c1c(C)nn(CCC#N)c1NC(=O)c1ccc(Cl)cc1Cl (centres undefined)	-10.0%	-7.4	-15.5%	18.4µM*	23.1µM*
O=C(Nc1cccc(C(F)(F)F)c1)C1CCCN1S(=O)(=O)c1cccc2nsnc12 (centres undefined)	nt	nt	nt	18.4µM*	?
Cc1cc(/C=C2\C(=O)NC(=O)N(c3ccc(Br)cc3)C2=O)c(C)n1-c1cc(C(=O)O)cc(C(=O)O)c1	-8.9%	?	-14.4%	-11.8%	-29.8%
COc1ccc(S(=O)(=O)Nc2ccc(F)cc2)cc1N(C)S(=O)(=O)c1ccc(Cl)cc1	?	-93.8*	?	?	?
COC(=O)C1=C(c2ccccc2OCc2ccccc2)C[C@@H]2CC[C@H]1N2C(=O)NCc1ccc(Cl)cc1	-12.1%	-29.5	-9.8%	?	?
O=[N+]([O-])c1ccc(NC2CCCC2)c2ccncc12	-15.7%	41.9	-1.5%	?	?
CCCCP(=O)(O)c1ccccc1	-3.8%	-0.6	-2.0%	3.7%	0.2%
CNC(=O)Oc1cccc2c1OC(C)(C)C2	nt	nt	nt	1.5%	-20.0%
Cc1cccn2c(=O)c3c(nc12)N1CCC(Cc2ccccc2)CC1C1(C3)C(=O)N(C)C(=O)N(C)C1=O (centres undefined)	-14.4%	-19.8	-0.5%	18.4µM*	?
O=Cc1cn(Cc2c(F)cccc2Cl)c2ccccc12	0.3%	-23.8	-12.4%	?	?
CCOC(CN1CCN(CC(C)C(=O)c2ccccc2)CC1)c1ccccc1 (centres undefined)	nt	nt	nt	?	26.6µM*
CCN1/C(=C\C=C\C2=[N+](CC)c3ccccc3C2(C)C)C(C)(C)c2ccccc21	0.651µM*	-98.1*	2.59µM*	0.092µM*	0.146µM*
Cc1onc(-c2ccccc2)c1C(=O)Nc1ccc(S(=O)(=O)N2CCCC2)cc1	-11.7%	19.3	-11.9%	?	-24.8%
